The AC50 is the midpoint of the concentration-response curve, whichever way the signal moves.

Each structure is given as a SMILES string. Active and inactive are the calls of the source. The calls were made as follows: active = hit-call score of the fitted dose curve at least 0.9, where 1 is the maximum; inactive = score below 0.9.

Assay [1] is described as follows: ATG_CRE_CIS: Attagene CIS-FACTORIAL HepG2 Assay for human cAMP Responsive Element (CRE) binding protein 3 (AID 2282926). Particulars: HepG2 CRE cis-reporter, Attagene multiplexed mRNA; actives raise or lower the signal. The method in brief: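 Transfected HepG2 were treated for 24 hours, then RNA was extracted and reporter cDNA amplified with sequence-specific primers. Labelled fragments were separated by capillary electrophoresis, and the CRE signal was fitted bidirectionally with DMSO as baseline.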

Assay [2] deals with CCAAT/enhancer-binding protein beta (Homo sapiens) (UniProt P17676). The assay can be described thus: ATG_C_EBP_CIS: Attagene CIS-FACTORIAL HepG2 Assay for human CCAAT/Enhancer Binding Protein (C/EBP) beta (AID 2282927). The note with it: HepG2 Attagene cis-factorial transcription factor reporter; actives raise or lower the signal. The method, boiled down: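 RT-PCR/capillary electrophoresis fluorescence of reporter mRNA, 24 h post-dose, in HepG2 cells carrying transfected cis-promoter reporter units. Bidirectional curve fitting against DMSO baseline captures gain or loss of signal.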
CCAAT/enhancer-binding protein beta (Homo sapiens), sequence (P17676 whole entry, looked up): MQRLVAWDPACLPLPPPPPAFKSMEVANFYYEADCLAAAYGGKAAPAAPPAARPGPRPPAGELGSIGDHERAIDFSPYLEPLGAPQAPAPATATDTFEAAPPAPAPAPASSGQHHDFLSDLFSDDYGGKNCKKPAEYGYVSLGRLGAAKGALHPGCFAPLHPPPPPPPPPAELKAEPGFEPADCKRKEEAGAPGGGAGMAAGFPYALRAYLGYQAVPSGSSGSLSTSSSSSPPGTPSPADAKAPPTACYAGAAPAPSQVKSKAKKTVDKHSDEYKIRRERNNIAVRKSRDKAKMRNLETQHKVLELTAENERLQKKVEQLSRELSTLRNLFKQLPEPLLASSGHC

A short description of assay [3]: ATG_CMV_CIS: Attagene CIS-FACTORIAL HepG2 Assay for human CMV (Internal Marker) (AID 2282928).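 Also: endpoint acts as a background internal control marker rather than a target.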 The note with it: HepG2 CMV promoter reporter, transcription factor profiling; actives raise or lower the signal. The method in brief: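 CMV internal-marker background readout in transiently transfected HepG2 cells bearing cis-regulated reporter units. Reporter mRNA is measured 24 h after dosing by RT-PCR and capillary electrophoresis, with bidirectional fitting against DMSO.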

Assay [4] in a line: ATG_DR4_LXR_CIS: Attagene CIS-FACTORIAL HepG2 Assay for human Liver X Receptor (LXR), DR4 submotif (AID 2282929). The note with it: HepG2 Attagene DR4 cis-reporter, mRNA transcription; actives raise or lower the signal. The method in brief:
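Transiently transfected HepG2 liver cells; cis-regulated reporters; 24 h dosing. RT-PCR plus CE read-out of reporter mRNA. DMSO baseline, bidirectional curve fitting.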

The target of assay [5] is Aryl hydrocarbon receptor (Homo sapiens) (UniProt P35869). The assay can be described thus: ATG_Ahr_CIS: Attagene CIS-FACTORIAL HepG2 Assay for human Aryl Hydrocarbon Receptor (Ahr) (AID 2282930). Particulars: HepG2 AhR cis-factorial reporter transcription; actives raise or lower the signal. The method in brief: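 HepG2 cells transiently transfected with cis-element-driven multiplexed reporter transcription units; endogenous transcription factor activity measured as reporter mRNA 24 h after dosing. RT-PCR, 6-FAM labelling, HpaI digestion, capillary electrophoresis; bidirectional fitting versus DMSO baseline.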
Aryl hydrocarbon receptor (Homo sapiens), sequence (P35869 whole entry, looked up): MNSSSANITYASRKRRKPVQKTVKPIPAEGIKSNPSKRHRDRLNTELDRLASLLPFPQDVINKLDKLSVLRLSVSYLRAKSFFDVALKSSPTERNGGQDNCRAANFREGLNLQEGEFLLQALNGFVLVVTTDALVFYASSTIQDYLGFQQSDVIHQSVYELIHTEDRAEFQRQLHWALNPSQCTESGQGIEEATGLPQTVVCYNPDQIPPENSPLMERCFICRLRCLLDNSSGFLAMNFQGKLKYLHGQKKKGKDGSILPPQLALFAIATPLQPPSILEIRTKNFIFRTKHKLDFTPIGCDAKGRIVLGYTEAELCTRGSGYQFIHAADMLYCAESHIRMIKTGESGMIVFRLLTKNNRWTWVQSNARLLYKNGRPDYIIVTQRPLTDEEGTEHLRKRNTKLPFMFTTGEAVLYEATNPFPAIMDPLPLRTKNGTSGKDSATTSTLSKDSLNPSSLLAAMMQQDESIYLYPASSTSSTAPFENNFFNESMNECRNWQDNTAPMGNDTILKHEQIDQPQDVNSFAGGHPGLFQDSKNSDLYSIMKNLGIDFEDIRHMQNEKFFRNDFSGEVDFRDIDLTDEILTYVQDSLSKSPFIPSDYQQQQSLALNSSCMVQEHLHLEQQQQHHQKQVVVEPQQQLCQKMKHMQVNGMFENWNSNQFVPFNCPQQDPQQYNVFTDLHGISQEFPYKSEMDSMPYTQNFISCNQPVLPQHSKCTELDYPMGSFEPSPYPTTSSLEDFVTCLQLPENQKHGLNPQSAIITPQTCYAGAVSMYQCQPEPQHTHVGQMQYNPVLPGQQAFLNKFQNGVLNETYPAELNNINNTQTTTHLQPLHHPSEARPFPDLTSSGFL

Assay [6] is described as follows: ATG_AP_1_CIS: Attagene CIS-FACTORIAL HepG2 Assay for human Activator Protein 1 (AP-1) (AID 2282931). The note with it: HepG2 Attagene cis-factorial AP-1 reporter mRNA; actives raise or lower the signal. The method in brief: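 We transfected HepG2 cells transiently with a set of cis-regulated reporter transcription units, dosed them for 24 h, and quantified reporter mRNA via RT-PCR and capillary electrophoresis, scoring gain or loss of signal relative to DMSO.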

Assay [7] is described as follows: ATG_AP_2_CIS: Attagene CIS-FACTORIAL HepG2 Assay for human Activator Protein 2 (AP-2) (AID 2282932). Particulars: HepG2 AP-2 cis-reporter, Attagene transcription factor profiling; actives raise or lower the signal. The method, boiled down:
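HepG2 cells were transiently transfected with multiple cis-promoter reporter transcription units and dosed for 24 h. Reporter mRNA was measured by RT-PCR with capillary electrophoresis fluorescence; bidirectional fits relative to DMSO baseline.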

A short description of assay [8]: ATG_BRE_CIS: Attagene CIS-FACTORIAL HepG2 Assay for human Bone Morphogenetic Protein (BMP) Response Element (BRE) (AID 2282933). Particulars: HepG2 BMP response element reporter, Attagene transcription factor profiling; actives raise or lower the signal. The method, boiled down:
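HepG2 cells transiently transfected with multiplexed cis-element reporter units were dosed with chemical for 24 h. Reporter mRNA was measured by RT-PCR with fluorescent labelling, HpaI digestion and capillary electrophoresis; bidirectional fitting relative to DMSO.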

Assay [9] concerns the target Retinoic acid receptor alpha (Homo sapiens) (UniProt P10276). The assay can be described thus: ATG_DR5_RAR_CIS: Attagene CIS-FACTORIAL HepG2 Assay for human Retinoic Acid Receptor Alpha (RARE), DR5 submotif (AID 2282934). The note with it: HepG2 Attagene cis-factorial RARE DR5 reporter, mRNA; actives raise or lower the signal. The method, boiled down: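 HepG2 cells transiently transfected with multiplexed reporter units under cis (DR5 RARE) promoters, so endogenous transcription factor activity is measured. After 24 h compound exposure, reporter mRNA is quantified by RT-PCR with fluorescent labelling and capillary electrophoresis; bidirectional fitting versus DMSO.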

The target in assay [10] is Transcription factor E2F1 (Homo sapiens) (UniProt Q01094). The assay can be described thus: ATG_E2F_CIS: Attagene CIS-FACTORIAL HepG2 Assay for human E2F Transcription Factor 1 (AID 2282935). The note with it: HepG2 Attagene cis-reporter, E2F reporter RNA transcripts; actives raise or lower the signal. The method in brief:
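HepG2 cells transiently transfected with multiplexed cis-element reporter units, dosed for 24 h. Reporter mRNA measured by RT-PCR, 6-FAM primer-extension labeling, HpaI digestion and capillary electrophoresis; bidirectional fit versus DMSO baseline.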

Assay [11] is described as follows: ATG_E_Box_CIS: Attagene CIS-FACTORIAL HepG2 Assay for human Enhancer Box (E-box) (AID 2282936). Particulars: HepG2 E-box cis-reporter transcription, actives raise or lower the signal. The method in brief: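 HepG2 cells transiently transfected with multiplexed cis-element reporter units sensing endogenous transcription factor activity; 24 h compound exposure. Reporter mRNA measured by RT-PCR, 6-FAM primer extension, HpaI digestion and capillary electrophoresis; bidirectional fit versus DMSO.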

Assay [12] is described as follows: ATG_M_61_CIS: Attagene CIS-FACTORIAL HepG2 Assay for M61 Transcription Factor (Internal Marker) (AID 2282937). Particulars: HepG2 Attagene CIS-FACTORIAL M61 internal marker reporter; actives raise or lower the signal. The method, boiled down:
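Multiplexed reporter mRNA assay, HepG2 human hepatoma cells, 24 h treatment. Signal: FAM-labelled, HpaI-digested RT-PCR fragments by CE. Fit: bidirectional, baseline DMSO.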

In assay [13] the target is Hepatocyte nuclear factor 3-beta (Homo sapiens) (UniProt Q9Y261). The assay can be described thus: ATG_FoxA2_CIS: Attagene CIS-FACTORIAL HepG2 Assay for human Forkhead box A2 (FOXA2) (AID 2282942). The note with it: HepG2 cis-reporter transcription factor activity, 24 h; actives raise or lower the signal. The method in brief: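 Multiplexed cis-element reporter assay in transiently transfected HepG2. Twenty-four hours post-dosing, RNA was reverse-transcribed, amplified, FAM-labelled, HpaI-digested and separated by CE. Activity gain or loss relative to DMSO.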
Hepatocyte nuclear factor 3-beta (Homo sapiens), sequence (Q9Y261 whole entry, looked up): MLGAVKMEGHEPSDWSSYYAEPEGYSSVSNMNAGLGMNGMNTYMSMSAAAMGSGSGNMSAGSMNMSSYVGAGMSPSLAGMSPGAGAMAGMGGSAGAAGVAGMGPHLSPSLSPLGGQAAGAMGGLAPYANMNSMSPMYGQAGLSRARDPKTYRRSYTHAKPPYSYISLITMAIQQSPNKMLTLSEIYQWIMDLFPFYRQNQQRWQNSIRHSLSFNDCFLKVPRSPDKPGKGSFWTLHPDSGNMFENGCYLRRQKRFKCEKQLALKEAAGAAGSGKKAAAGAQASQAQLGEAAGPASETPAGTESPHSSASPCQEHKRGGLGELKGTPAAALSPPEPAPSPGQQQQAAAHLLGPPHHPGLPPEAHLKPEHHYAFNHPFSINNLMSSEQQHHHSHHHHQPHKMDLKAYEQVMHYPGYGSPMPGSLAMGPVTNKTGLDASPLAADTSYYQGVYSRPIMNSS

A short description of assay [14]: ATG_FoxO_CIS: Attagene CIS-FACTORIAL HepG2 Assay for human Forkhead box O (FoxO) (AID 2282943). The note with it: HepG2 Attagene cis-reporter, FoxO element, mRNA; actives raise or lower the signal. The method in brief: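 HepG2 cells transiently transfected with cis-promoter-driven multiple reporter transcription units; 24 h after chemical dosing, reporter mRNA quantified by RT-PCR, fluorescent primer extension, HpaI digestion and capillary electrophoresis. Bidirectional fitting versus DMSO baseline.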

A short description of assay [15]: ATG_GATA_CIS: Attagene CIS-FACTORIAL HepG2 Assay for human GATA Binding Protein (AID 2282944). Particulars: HepG2 GATA cis-element reporter, Attagene multiplex mRNA; actives raise or lower the signal. The method, boiled down: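 HepG2 cells transiently transfected with multiplexed cis-element reporter units reflecting endogenous transcription factor activity; reporter mRNA measured after 24 h dosing by RT-PCR, 6-FAM labeling, HpaI digestion and capillary electrophoresis. Bidirectional fitting versus DMSO baseline.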

Assay [16] can be described thus: ATG_GLI_CIS: Attagene CIS-FACTORIAL HepG2 Assay for human Zinc Finger Protein GLI1 (AID 2282945). The note with it: HepG2, Attagene cis-factorial reporter mRNA, GLI element; actives raise or lower the signal. The method in brief: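 HepG2 cells transiently transfected with cis-promoter multiplexed reporter units report endogenous transcription factor activity. After 24 h chemical exposure, reporter mRNA was quantified by RT-PCR, 6-FAM labelling, HpaI digestion and capillary electrophoresis, with bidirectional fitting against DMSO.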

The target in assay [17] is Bile acid receptor (Homo sapiens) (UniProt Q96RI1). In words: ATG_IR1_CIS: Attagene CIS-FACTORIAL HepG2 Assay for human Nuclear Receptor Subfamily 1 Group H Member 4 (NR1H4), IR1 submotif (AID 2282946). Particulars: IR1 reporter transcription, actives raise or lower the signal. The method, boiled down: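 Transient MRTU transfection, HepG2; 24 h dosing; RNA → RT-PCR → 6-FAM primer extension → HpaI digest → capillary electrophoresis fluorescence. Gain/loss of signal fitted relative to DMSO.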
Bile acid receptor (Homo sapiens), sequence (Q96RI1 whole entry, looked up): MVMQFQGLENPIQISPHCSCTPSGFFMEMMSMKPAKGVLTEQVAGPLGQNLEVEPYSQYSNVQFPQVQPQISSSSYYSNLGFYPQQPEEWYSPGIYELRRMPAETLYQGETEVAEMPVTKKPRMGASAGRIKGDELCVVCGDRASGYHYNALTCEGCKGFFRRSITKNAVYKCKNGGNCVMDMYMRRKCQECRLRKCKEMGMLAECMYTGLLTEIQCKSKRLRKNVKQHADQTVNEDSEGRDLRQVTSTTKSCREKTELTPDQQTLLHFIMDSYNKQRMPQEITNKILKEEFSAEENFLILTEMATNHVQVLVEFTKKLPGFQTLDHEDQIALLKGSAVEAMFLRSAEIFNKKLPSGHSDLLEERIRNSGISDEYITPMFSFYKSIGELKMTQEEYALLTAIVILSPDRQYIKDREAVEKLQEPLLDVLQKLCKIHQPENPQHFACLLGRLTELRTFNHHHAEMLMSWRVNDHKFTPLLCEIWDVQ

Assay [18] in a line: ATG_EGR_CIS: Attagene CIS-FACTORIAL HepG2 Assay for human Early Growth Response 1 (EGR1) (AID 2282938). The note with it: HepG2 Attagene CIS-FACTORIAL EGR reporter mRNA; actives raise or lower the signal. The method in brief: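 Multiplexed cis-reporter system in human hepatoma HepG2 cells, transiently transfected. Cells are dosed for 24 h; reporter transcripts are amplified, fluorescently tagged and sized by capillary electrophoresis, with DMSO as negative control.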

Assay [19] is described as follows: ATG_M_19_CIS: Attagene CIS-FACTORIAL HepG2 Assay for M19 Transcription Factor (Internal Marker) (AID 2282939). Particulars: HepG2 Attagene CIS-FACTORIAL M19 internal marker reporter; actives raise or lower the signal. The method, boiled down:
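HepG2 cells transiently transfected with cis-regulated multiple reporter transcription units were dosed for 24 h; reporter mRNA was quantified by RT-PCR, 6-FAM primer-extension labelling, HpaI digestion and capillary electrophoresis, with bidirectional fitting against DMSO baseline.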

Assay [20] in a line: ATG_Ets_CIS: Attagene CIS-FACTORIAL HepG2 Assay for human Erythroblast Transformation Specific (ETS) (AID 2282941). The note with it: HepG2 ETS cis-reporter transcription, actives raise or lower the signal. The method, boiled down: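 HepG2 cells transfected with multiple cis-regulated reporter units measuring endogenous ETS-driven transcription, 24 h after dosing. Reporter mRNA quantified by RT-PCR with capillary electrophoresis; bidirectional fit relative to DMSO.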

Retinoic acid receptor alpha (Homo sapiens), sequence (P10276 whole entry, looked up): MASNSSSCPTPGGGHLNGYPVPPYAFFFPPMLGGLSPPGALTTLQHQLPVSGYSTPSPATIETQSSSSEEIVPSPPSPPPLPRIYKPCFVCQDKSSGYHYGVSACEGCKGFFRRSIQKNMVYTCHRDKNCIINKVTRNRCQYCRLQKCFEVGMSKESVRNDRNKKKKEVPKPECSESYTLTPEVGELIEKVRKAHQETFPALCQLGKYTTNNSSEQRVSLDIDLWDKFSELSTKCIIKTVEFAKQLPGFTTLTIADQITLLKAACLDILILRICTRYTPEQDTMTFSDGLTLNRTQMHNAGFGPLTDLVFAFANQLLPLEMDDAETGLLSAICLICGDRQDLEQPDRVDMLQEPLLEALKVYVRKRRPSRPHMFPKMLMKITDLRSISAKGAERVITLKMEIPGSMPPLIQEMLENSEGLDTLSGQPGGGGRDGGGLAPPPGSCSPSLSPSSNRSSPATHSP
Transcription factor E2F1 (Homo sapiens), sequence (Q01094 whole entry, looked up): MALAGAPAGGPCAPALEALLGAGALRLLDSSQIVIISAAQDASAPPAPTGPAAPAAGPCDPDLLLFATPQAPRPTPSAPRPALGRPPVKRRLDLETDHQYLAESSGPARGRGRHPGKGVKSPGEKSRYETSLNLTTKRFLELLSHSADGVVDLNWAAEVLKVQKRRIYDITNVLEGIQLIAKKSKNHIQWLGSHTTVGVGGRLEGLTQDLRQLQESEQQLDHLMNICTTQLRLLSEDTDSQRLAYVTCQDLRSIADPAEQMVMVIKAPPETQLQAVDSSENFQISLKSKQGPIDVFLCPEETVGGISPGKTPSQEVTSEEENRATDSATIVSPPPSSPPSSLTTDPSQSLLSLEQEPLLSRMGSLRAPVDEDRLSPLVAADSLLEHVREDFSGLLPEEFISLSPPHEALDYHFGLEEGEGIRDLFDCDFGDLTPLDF

For the compound `CCCCCCCCCCCCN1CCCCCC1=O`, the compound was classed as inactive in assay [1], in assay [2], in assay [3], in [5], in assay [7] and in [9]. Also, the outcome in assay [10], in [12], in [13], in [14], in assay [15] and in assay [16] was inactive. The compound was classed as inactive in [17]. For the same compound, the AC50 was 18.6 µM (active) in assay [4], 11.1 µM (active) in assay [6], 16.4 µM (active) in assay [8] and 16.3 µM (active) in assay [11].

As for `CC1(C)O[C@@H]2C[C@H]3[C@@H]4CCC5=CC(=O)C=C[C@]5(C)[C@@]4(F)[C@@H](O)C[C@]3(C)[C@]2(C(=O)CO)O1`, the call in assay [1], in assay [2], in assay [3], in assay [4], in assay [6] and in [7] was inactive. Also, the compound was called inactive in [8], in [9], in [10], in [11], in assay [18] and in assay [13]. The outcome in assay [14], in assay [15], in [16] and in [17] was inactive. Besides, the AC50 in [5] is 82 nM (active).

Consider `CC(C)=CCCC(C)CC(=O)O` (centres undefined), for which the result in assay [1], in [2], in assay [3], in assay [4], in assay [5] and in assay [6] was inactive. In addition, the call in assay [7], in [8], in assay [9], in [10], in assay [11] and in assay [12] was inactive. The call in [19], in [20], in [14], in assay [15] and in assay [16] was inactive.

As for `CC(C)NCC(O)COc1ccc(CC(N)=O)cc1` (centres undefined), the compound was called inactive in [1], in assay [2], in assay [3], in assay [4], in assay [5] and in [6]. The compound was classed as inactive in assay [7], in assay [8], in assay [9], in assay [10], in assay [12] and in assay [18]. In addition, the result in assay [19], in [20], in assay [13], in assay [14] and in [15] was inactive.

With `CN1CCOCC1`, the outcome in assay [1], in assay [2], in [3], in [4], in [5] and in assay [6] was inactive. In addition, the call in assay [7], in [8], in [9], in assay [10], in [11] and in [18] was inactive. Moreover, the compound was called inactive in assay [19], in assay [20], in [13] and in [16].

These data come from PubChem BioAssay (EPA / NIEHS).
